Reference: PubChem BioAssay (NCI)
“And” between values parts separate entries of the source, which are not always exact repeats. Equal values may be shown once. The panel holds about 83,000 compounds, 20% with a hit somewhere; the sample as a whole holds those more often.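 48-hour exposure, single concentration, 96-well plates; percent growth endpoint where 0 means no net growth. Active: below 10.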 The source made the active and inactive calls.

What follows are molecules tested on MDA-MB-468 breast (assay: NCI-60 one-dose screen, 48 h (100 = growth as untreated, 0 = no growth, -100 = all killed)). Conditions: 10 µM unless noted.

**Q.** How did the growth turn out when `C/C(=N\NC(=O)c1ccccc1N)c1ccccc1O` was run?
**A.** The growth was 15.5% (inactive).

**Q.** With `CSc1nnc(C2=CC(=O)c3ccccc3C2=O)n1-c1ccccc1` as the molecule, how does the growth read?
**A.** Its growth is 82.6% (inactive).

**Q.** `Cc1ccc(C)c2c1C(=O)OC2=O` was tested. Which growth did it give?
**A.** Its growth is 110% (inactive).

**Q.** For `C#Cc1nc(C(C)=O)cs1`, which growth is on record?
**A.** The growth was 90.5% (inactive).

**Q.** Which growth does the source give for `NC(=S)N/N=C(\c1ccc(Cl)cc1)C1CC1` here?
**A.** Its growth is 18.5% (inactive).

**Q.** Which growth does the source give for `Cc1c2c(cc[n+]1Cc1ccccc1)c1ccc(OCc3ccccc3)cc1n2Cc1ccccc1` here?
**A.** The growth was -42.3% (active).

**Q.** For `CCN(C(=O)Nc1cccc2ccccc12)c1ccccc1`, which growth is on record?
**A.** Its growth is 99.7% (inactive).

**Q.** How did the growth turn out when `O=C1c2ccccc2C2N1CCC1CCc3ccccc3N12` (stereo not given) was run?
**A.** Its growth is 95.1% (inactive).

**Q.** How did the growth turn out when `COc1ccc(Cl)cc1NC(=O)c1c(NC(=O)C(F)(F)C(F)(F)F)sc2c1CCCCC2` was run?
**A.** Its growth is -16.9% (active).

**Q.** With `O=C(Nc1ccc(F)cc1)c1ccc(C(=O)Nc2ccc(F)cc2)cc1` as the molecule, how does the growth read?
**A.** The growth was 99.7% (inactive).

**Q.** With `OC(COc1ccccc1Cl)COc1ccccc1Cl` as the molecule, how does the growth read?
**A.** Its growth is 102% (inactive).

**Q.** For `Cn1c(=O)c2[nH]c(CCCCC(=O)O)nc2n(C)c1=O`, which growth is on record?
**A.** The growth was 121% (inactive).

**Q.** Which growth does the source give for `Cc1nc2ccccc2c(/C=C/c2ccc(Cl)cc2)c1C(=O)/C=C/c1ccc(F)cc1` here?
**A.** Its growth is -16.5% (active).

**Q.** How did the growth turn out when `CCCCC1CCCCN1C(=O)OCC` (stereo not given) was run?
**A.** Its growth is 114% (inactive).

**Q.** For `COc1cc(CNC(=O)/C=C/C=C/c2ccc3c(c2)OCO3)ccc1OCc1cn(-c2ccc(Cl)c(Cl)c2)nn1`, which growth is on record?
**A.** Its growth is -68.1% (active).

**Q.** Which growth does the source give for `COc1ccc(-c2cn[nH]c2-c2cc(OC)c(OC)c(OC)c2)cc1N` here?
**A.** Its growth is -13.3% (active) and -29.2% (active).

**Q.** `CNC(=O)c1cc(Oc2cccc3nc(NC(=O)Nc4cc(C(F)(F)F)ccc4Cl)ccc23)ccn1` was tested. Which growth did it give?
**A.** Its growth is 111% (inactive).

**Q.** With `COc1ccc2nc(NC(=O)/C(=C/c3cc(OC)c(OC)c(OC)c3)c3ccc(OC)c(OC)c3)sc2c1` as the molecule, how does the growth read?
**A.** The growth was 109% (inactive).

**Q.** How did the growth turn out when `COc1ccc(/C=C\c2nc3ccccc3s2)cc1OP(=O)(O)O` was run?
**A.** Its growth is 12.4% (inactive).

**Q.** With `CN(C)CCCOc1c(Br)cc(/C=C/C(=O)N(C)CCc2cc(Br)c(OCCCN(C)C)c(Br)c2)cc1Br` as the molecule, how does the growth read?
**A.** The growth was 91.4% (inactive).

**Q.** `Cn1cc(-c2ccc(F)c(C(F)(F)F)c2)nc1C1CCN(c2ncnc3[nH]ncc23)CC1` was tested. Which growth did it give?
**A.** The growth was 64.6% (inactive).

**Q.** How did the growth turn out when `Cc1oc2c(Cc3ccc(NC(=O)c4ccc(Cl)cc4)cc3)ncnc2c1C(=O)NO` was run?
**A.** Its growth is 92.1% (inactive).

**Q.** Which growth does the source give for `COc1ccc(CN2CCCC(C(=O)c3ccc(C(F)(F)F)cc3)C2)c(O)c1` (stereo not given) here?
**A.** Its growth is 12.9% (inactive).

**Q.** With `C#CCN(C)Cc1ccccc1` as the molecule, how does the growth read?
**A.** The growth was 96.1% (inactive) and 122% (inactive).

**Q.** How did the growth turn out when `COc1ccc(-c2cc(-c3cc(OC)ccc3OC)nc(N)c2C#N)cc1` was run?
**A.** Its growth is 70.2% (inactive).

**Q.** For `O=C(Nc1ccccc1C(=O)N/N=C(\c1ccccc1)c1ccccn1)c1ccccc1`, which growth is on record?
**A.** The growth was -19.4% (active).

**Q.** With `COc1cc(-c2cc(/C=C/C(C)=O)[nH]n2)cc(OC)c1OC` as the molecule, how does the growth read?
**A.** Its growth is 54.5% (inactive).

**Q.** With `COc1ccc(C2CC(c3cccc(Nc4nc(Cl)nc5cc(OC)c(OC)cc45)c3)=Nc3c(N)nc(N)nc3N2)cc1` (stereo not given) as the molecule, how does the growth read?
**A.** Its growth is 92.3% (inactive).

**Q.** With `CCc1c(C(=O)NCc2c(O)ccc3cccc(O)c23)[nH]c(C)c1C(C)=O` as the molecule, how does the growth read?
**A.** The growth was 18.5% (inactive).

**Q.** `Cc1cc(C)c2nc(C)c(C)[n+]([O-])c2c1` was tested. Which growth did it give?
**A.** The growth was 101% (inactive).

**Q.** `COc1ccc2c(c1)O/C(=C\c1ncc([N+](=O)[O-])n1C)C2=O` was tested. Which growth did it give?
**A.** The growth was -7.9% (active).

**Q.** Which growth does the source give for `COC(=O)c1ccc2cc(OC)c(OC)cc2c1` here?
**A.** The growth was 98.6% (inactive).

**Q.** `COc1ccc(/C=N/C2=C(C#N)C(c3ccc(OC)cc3)c3ccc4ccccc4c3O2)cc1` (stereo not given) was tested. Which growth did it give?
**A.** The growth was 38.2% (inactive).

**Q.** For `COc1ccc2c(c1)CCc1[nH]nc(-c3cc(OC)c(OC)c(OC)c3)c1-2`, which growth is on record?
**A.** Its growth is -4.62% (active).

**Q.** `COc1ccc(OC)c(/C=C2\Oc3cc(OCCCN4CCCC4)ccc3C2=O)c1` was tested. Which growth did it give?
**A.** Its growth is 77.7% (inactive).

**Q.** With `CCCCCCCSc1ncnc2[nH]ncc12` as the molecule, how does the growth read?
**A.** The growth was 68.8% (inactive).

**Q.** Which growth does the source give for `COc1ccc(NC2=C(Br)C(=O)C(C)=C(C)C2=O)cc1` here?
**A.** The growth was -59% (active).

**Q.** For `CC(=O)c1cccc(N(C)S(=O)(=O)c2ccc(C)cc2)c1`, which growth is on record?
**A.** The growth was 111% (inactive).

**Q.** For `CCCCCCNC(=O)Oc1ccc(/C(=C(\C)c2ccc(Cl)cc2)c2ccc(OCCN(CC)CC)cc2)cc1`, which growth is on record?
**A.** The growth was 52.4% (inactive).

**Q.** `CC(=O)c1cccc(OC(=O)c2ccccc2)c1` was tested. Which growth did it give?
**A.** The growth was 104% (inactive).
